From the supplement of paper PMC13380429

What follows are molecules tested on Vero E6 infected with SARS-CoV-2 (assay: SARS-CoV-2 infection rate relative to infected DMSO; higher = more infection, active = 60 or less). Conditions: 24 h.

Structure (SMILES)	SARS-CoV-2 infection rate
CN(C)NC(=O)CCC(=O)O [daminozide] (10 µM)	95% (inactive)
CO[C@]12C[C@@H](COC(=O)c3cncc(Br)c3)CN(C)[C@@H]1Cc1cn(C)c3cccc2c13 [nicergoline] (10 µM)	81% (inactive)
COc1cccc2c1C(=O)c1c(O)c3c(c(O)c1C2=O)C[C@@](O)(C(=O)CO)C[C@@H]3O[C@H]1C[C@H](N2CCO[C@H](OC)C2)[C@H](O)[C@H](C)O1 [nemorubicin] (0.833333 µM)	108% (inactive)
c1ccc2c(CCNc3ccc(Nc4ccncc4)cc3)c[nH]c2c1 [serdemetan] (10 µM)	37.5% (active)
COc1nccc(-c2c(-c3ccc(F)cc3)ncn2C2CCNCC2)n1 (10 µM)	98.5% (inactive)
CC(C)(Oc1ccc(C2CC2(Cl)Cl)cc1)C(=O)O (stereo not given) [ciprofibrate] (10 µM)	109% (inactive)
Oc1cccc(Nc2ncc(F)c(Nc3cccc(O)c3)n2)c1 (0.833333 µM)	100% (inactive)
CN[C@@H]1[C@H](O[C@H]2[C@H](O[C@H]3[C@H](O)[C@@H](O)[C@H](NC(=N)N)[C@@H](O)[C@@H]3NC(=N)N)O[C@@H](C)[C@]2(O)CO)O[C@@H](CO)[C@H](O)[C@H]1O [dihydrostreptomycin] (10 µM)	114% (inactive)
CC(C)COC(=O)c1ccc(N)cc1 [isobutamben] (10 µM)	106% (inactive)
O=C(Nc1ccccc1)N1CCC(Cc2cnc3ccccc3c2)CC1 (10 µM)	104% (inactive)
